Assay results taken from PubChem BioAssay AID1233 (SRMLSC, 2008).
Potency and affinity values are given separately. Active and inactive are the calls of the source.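 The calls were made as follows: active = a dose-response curve fit returns a half-maximal inhibitory concentration, extrapolated values included; inactive = the fit returns no such concentration.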

The compounds below were run against HMG-CoA reductase [Enterococcus faecalis] (UniProt Q9FD70) (assay: class II HMG-CoA reductase inhibition potency – biochemical, Enterococcus faecalis, confirmation (AID 1233)). Conditions: purified E. faecalis HMGR, NADPH absorbance 340 nm kinetics; series mostly up to 100 µM.

**Q.** `O=C(COc1ccc2ccc(=O)oc2c1)N1CCN(c2ccccc2)CC1` was tested. Which outcome did it give?
**A.** Its outcome is “inactive”.

**Q.** For `ON/C=N/C(=S)Nc1ncc(C(F)(F)F)cc1Cl`, which outcome is on record?
**A.** The outcome was “inactive”.

**Q.** For `CCS(=O)(=O)CCn1c([N+](=O)[O-])cnc1C`, which outcome is on record?
**A.** The outcome was “inactive”.

**Q.** Which outcome does the source give for `CCCn1c(SCC(=O)N2CC(=O)Nc3ccccc32)nc2ccccc21` here?
**A.** The outcome was “inactive”.

**Q.** Which outcome does the source give for `NNc1nc2c(Cl)ccc(Cl)c2s1` here?
**A.** Its outcome is “inactive”.

**Q.** `CC(=O)N1CC2(C)CN(C(C)=O)CC(C)(C1)C2` was tested. Which outcome did it give?
**A.** The outcome was “inactive”.

**Q.** How did the outcome turn out when `COc1ccccc1C(=O)NNC(=O)c1ccc(NC(=O)c2ccccc2)cc1` was run?
**A.** The outcome was “inactive”.

**Q.** For `Cc1ccc(S(=O)(=O)ON2C(=O)c3ccccc3C2=O)c(C)c1`, which outcome is on record?
**A.** The outcome was “inactive”.

**Q.** For `NCCc1nnc(SCc2ccc(F)cc2)o1`, which outcome is on record?
**A.** Its outcome is “inactive”.

**Q.** How did the outcome turn out when `O=C(Nc1ccc2c(c1)OCO2)c1ccc(COc2ccc3c(c2)CCC3)o1` was run?
**A.** The outcome was “inactive”.

**Q.** `COc1cccc(CNC(=O)CCS(=O)(=O)c2cccs2)c1` was tested. Which outcome did it give?
**A.** The outcome was “inactive”.

**Q.** How did the outcome turn out when `CN(C(=O)c1cc2ccccc2oc1=O)C1(C)CCS(=O)(=O)C1` (centres undefined) was run?
**A.** The outcome was “inactive”.

**Q.** How did the outcome turn out when `CC(C)(C)c1ccc(C(=O)Nc2ccc(NC(=O)c3ccco3)cc2)cc1` was run?
**A.** The outcome was “inactive”.

**Q.** For `C=CCNC(=O)C(C#N)c1nc2ccccc2nc1N1CCCCCC1` (centres undefined), which outcome is on record?
**A.** Its outcome is “inactive”.

**Q.** How did the outcome turn out when `Cn1c(SCC(=O)c2ccc(F)cc2)nnc1-c1cccnc1` was run?
**A.** The outcome was “inactive”.

**Q.** How did the outcome turn out when `CCOC(=O)c1c(-c2ccccc2)csc1NC(=S)N(CC)CC` was run?
**A.** The outcome was “inactive”.

**Q.** `Cc1ccc(C(=O)NCc2ccccc2)c(F)c1F` was tested. Which outcome did it give?
**A.** The outcome was “inactive”.

**Q.** Which outcome does the source give for `Cc1cc2cccc(C)c2nc1SCC(=O)NNC(=O)c1ccco1` here?
**A.** The outcome was “inactive”.

**Q.** With `Cc1ccccc1-n1nc(C)c2cc(C(=O)N3CCN(S(=O)(=O)c4ccc(F)cc4)CC3)sc21` as the compound, how does the outcome read?
**A.** Its outcome is “inactive”.
